Results from PubChem BioAssay (NCI).
The panel holds about 79,000 compounds, 15% with a hit somewhere; the sample as a whole holds those more often. Calls of active or inactive are those of the source. No stated cut-off is given here; in the data, active means growth inhibition above about 70%; inactive means the rest.

Legend:
[1] = NCI Yeast Anticancer Drug Screen. Data for the rad50 strain (AID 155);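 further: 0% = growth of vehicle-only cultures of the same strain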; settings: S. cerevisiae rad50 strain growth inhibition; at 50.0 µM; active compounds read high
Summary of the method: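 Compounds were tested on a yeast strain with an engineered DNA damage repair alteration; the reported value is growth inhibition normalised to vehicle treatment.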

[2] = NCI Yeast Anticancer Drug Screen. Data for the mec2-1 strain (AID 157); settings: S. cerevisiae mec2-1 strain, at 50.0 µM, active compounds read high
Summary of the method: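 Mutant yeast (mec2-1) grown with compound; growth inhibition relative to vehicle control reported.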

[3] = NCI Yeast Anticancer Drug Screen. Data for the sgs1 mgt1 strain (AID 161);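 further: 0% = growth of cultures given vehicle only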; settings: S. cerevisiae sgs1 mgt1 strain, at 50.0 µM, active compounds read high
Summary of the method: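 Compounds are added to genetically altered yeast, and growth is compared with cultures given vehicle alone to give percent inhibition.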

[4] = NCI Yeast Anticancer Drug Screen. Data for the cln2 rad14 strain (AID 165);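 further: 0% = growth equal to vehicle treated cultures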; settings: S. cerevisiae cln2 rad14 strain, at 50.0 µM, active compounds read high
Summary of the method: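 Readout is yeast growth inhibition versus vehicle-treated controls, using a strain with cln2 and rad14 alterations exposed to compound.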

[5] = NCI Yeast Anticancer Drug Screen. Data for the bub3 strain (AID 167); settings: S. cerevisiae bub3 mutant strain, at 50.0 µM, active compounds read high
Summary of the method: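 Growth of a checkpoint-deficient yeast mutant is measured after compound exposure. Values represent inhibition relative to vehicle.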

[6] = NCI Yeast Anticancer Drug Screen. Data for the mlh1 rad18 strain (AID 175); settings: S. cerevisiae mlh1 rad18 strain growth inhibition; at 50.0 µM; active compounds read high
Summary of the method: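 Genetically defined yeast (DNA repair-deficient) exposed to compounds; growth inhibition determined relative to vehicle.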

Measured: growth inhibition

CCN(CC)CCCC(C)NCCCN (configuration not stated)
inactive: [1] -7.15% | [2] -9.05% | [3] -5.4% | [4] -5.4% | [5] -23.3% | [6] -10%

CCOC(Cn1ccccc1=N)OCC
inactive: [1] 12.8% | [2] -11.7% | [3] -12.6% | [4] -40% | [5] -7.3% | [6] 4.15%

CCS(=O)c1ncc2cnccn12 (configuration not stated)
inactive: [1] 2.35% | [2] 1.3% | [3] 15.4% | [4] -17.8% | [5] 8.3% | [6] -18.8%

CSCCNC(=O)CS(=O)(=O)c1ccc(C)cc1
inactive: [1] 3.35% | [2] -11.4% | [3] 5.25% | [4] 20.2% | [5] 7.95% | [6] 17.4%

O=C(NC1CCC(CC2CCC(NC(=O)C34CC5CC(CC(C5)C3)C4)CC2)CC1)C12CC3CC(CC(C3)C1)C2 (configuration not stated)
inactive: [1] -13% | [2] 7.6% | [3] 19.3% | [4] -6.25% | [5] -1.85% | [6] 4.35%

CN(C)C(=S)/N=c1\ss/c(=N\C(=S)N(C)C)n1-c1ccc2c(c1)OCO2
inactive: [1] -16.1% | [2] -4.1% | [3] -3.45% | [4] -1.45% | [5] -16.9% | [6] 1.7%

COc1ccc(C(=O)/C=C/c2cc(C(C)(C)C)c(O)c(C(C)(C)C)c2)cc1
inactive: [1] 17.4% | [2] -1.2% | [3] 14.6% | [4] 25.4% | [5] 7.8% | [6] 18.2%

O=C1c2cc([N+](=O)[O-])ccc2-c2c(S)cccc21
inactive: [1] 2.25% | [2] 5.25% | [3] -10.2% | [4] -4.7% | [5] 25.8% | [6] -16.3%

S=c1cc(S)sc2c1c(=S)sc1nc3ccccn3c(=S)c12
inactive: [1] -2.35% | [2] 28.6% | [3] 35.3% | [4] 18% | [5] 24.6% | [6] 45%

CS1(=O)=NC(=O)C(N2C(=O)c3ccccc3C2=O)CC1 (configuration not stated)
inactive: [1] 0.6% | [2] 4.9% | [3] -0.95% | [4] -17.4% | [5] 13.2% | [6] 5.5%

Cc1c(NC=O)c(=O)n(-c2ccccc2)n1C
inactive: [1] -10.8% | [2] -33% | [3] 32.9% | [4] 3.65% | [5] 14.4% | [6] 33.7%

CC(=O)NC(Cc1cc(I)c(OC(C)=O)c(I)c1)C(=O)O (configuration not stated)
inactive: [1] -4.85% | [2] -16.8% | [3] 3.45% | [4] 6% | [5] 12.4% | [6] -0.6%

CC(=O)Nc1ccc2nc(C)cc(Cl)c2c1
inactive: [1] 25.5% | [2] -3.45% | [3] 9.4% | [4] -8.8% | [5] 6.55% | [6] 4.35%

CC(CCOCC1CO1)OCC1CO1 (configuration not stated)
inactive: [1] 13.8% | [2] -17.4% | [3] 3.85% | [4] 14.8% | [5] -17.5% | [6] 22.6%

O=C(Cc1cc2ccccc2[nH]c1=O)Nc1ccccc1
inactive: [1] 9.55% | [2] -7.2% | [3] 6.75% | [4] -27% | [5] -2.2% | [6] -5.55%

COc1cccc2c1OCC1Cc3ccccc3OC21 (configuration not stated)
active: [1] 72.2% | [3] 85.7% | [4] 72.2% | [6] 95.7%
inactive: [2] 45% | [5] 51.8%

C/C=C/c1ccc(OC(C)C(=O)c2ccc3c(c2)OCO3)c(OC)c1 (configuration not stated)
inactive: [1] -12.4% | [2] -28.9% | [3] 8.8% | [4] -10.5% | [5] 6.7% | [6] -7.05%

CC(=O)OCC/C=C\CCCOC(C)=O
inactive: [1] 5.55% | [2] -2.7% | [3] -3% | [4] -1.75% | [5] 8.3% | [6] 3.65%

O=C(Nc1cc([N+](=O)[O-])cc2c1[nH]c(=O)c1ccccc12)C(F)(F)F
inactive: [1] 26.2% | [2] -2.8% | [3] 10.8% | [4] -41.2% | [5] -7.4% | [6] -0.25%

N#CC1CCCCCCCCCCC(=O)N(CCCl)C1=O (configuration not stated)
inactive: [1] -4.25% | [2] -0.45% | [3] 13.2% | [4] 6.2% | [5] -12.9% | [6] -7.05%

Ic1cc2c(cc1CNCc1ccccc1)OCO2
inactive: [1] 11.7% | [2] -19.6% | [3] 26.7% | [4] -56.4% | [5] 2.6% | [6] 7.2%

OC1CCCC1c1ccccc1 (configuration not stated)
inactive: [1] 6.4% | [2] -24.4% | [3] -11.9% | [4] -7.55% | [5] -3.7% | [6] 4.45%

COc1ccc2nc(CC(C)C)c3c(c2c1)-c1ccccc1C3=O
inactive: [1] 1.35% | [2] -8.8% | [3] -10.2% | [4] -12.2% | [5] -0.35% | [6] -12.2%

CC(=O)Oc1cccc2ccccc12
inactive: [1] -23.4% | [2] -25.5% | [3] 1% | [4] -109% | [5] -36.8% | [6] -5.65%

N#C/C(=C\c1ccccc1Br)C(=O)c1ccccc1
inactive: [1] 15.2% | [2] 6.15% | [3] -3.35% | [4] 11.4% | [5] -12.8% | [6] -14.3%

CN(CCC#N)c1ccc(/C=C(\C#N)c2ccc(Br)cc2)cc1
inactive: [1] 12.2% | [2] -23.8% | [3] 13.6% | [4] -12% | [5] -0.85% | [6] -18.9%

O=c1c2ccccc2nc(-c2ccccc2Cl)n1NCC1(O)OCC(O)C(O)C1O (configuration not stated)
inactive: [1] 12% | [2] 5.2% | [3] 16.6% | [4] -13.2% | [5] -1.2% | [6] 3.25%

COC(=O)C1(C)CCCC2(C)C3CC4OC4(C(C)C)CC3(O)CCC12 (configuration not stated)
inactive: [1] -4.5% | [2] 6.85% | [3] 4% | [4] -8.4% | [5] -12.1% | [6] 42.1%

CCCOC(=O)Nc1cccc(C)c1
inactive: [1] 17.7% | [2] -5.65% | [3] -15.7% | [4] 0.4% | [5] 3% | [6] 8.95%

COc1cc(N=Nc2c[nH]c3ccccc23)c(OC)cc1N=Nc1ccc([N+](=O)[O-])cc1
inactive: [1] 26.3% | [2] 16.8% | [3] 0.6% | [4] -22% | [5] 13.7% | [6] 34.8%

c1ccc(-c2ccc(-c3ccccc3)c3nonc23)cc1
inactive: [1] -32.2% | [2] -2.25% | [3] -13.5% | [4] 23.4% | [5] 27.4% | [6] -4.45%

c1ccc(-c2ccc(N=NN3CCCC3)cc2)cc1
inactive: [1] 0.75% | [2] -5.6% | [3] 14.3% | [4] 6.4% | [5] -6.15% | [6] 8.1%

COc1ccc(C=C(c2ccc(OCc3ccccc3)cc2)c2ccc(OCc3ccccc3)cc2)cc1
inactive: [1] 13.2% | [2] -7.7% | [3] 6.55% | [4] 7.5% | [5] -28.1% | [6] -28.1%

COc1cccc(NC(=O)C(=O)C2C=CCS2(=O)=O)c1 (configuration not stated)
inactive: [1] 0.4% | [2] -0.65% | [3] -31.4% | [4] -6.6% | [5] -28.3% | [6] -13%

CCN(CC)Cc1cc(Nc2nc(/C=C/c3ccccc3)nc3ccccc23)ccc1O
inactive: [1] 4.05% | [2] -37.5% | [3] -3.25% | [4] 13.9% | [5] -6.7% | [6] -14.6%

O=C1CN(Cc2ccccc2)CCO1
inactive: [1] 4.95% | [2] -4.3% | [3] -3.55% | [4] 0.9% | [5] 10.5% | [6] 1.4%

CCN(CC)C(=S)Oc1cc(C)nc(SCC(=O)c2ccc(Cl)cc2)n1
inactive: [1] 22.6% | [2] -18.8% | [3] 41.2% | [4] 29.2% | [5] 30.8% | [6] 28.4%

CCC1CCN(CC)CC1
inactive: [1] 3.1% | [2] -37.4% | [3] 3.2% | [4] 1.8% | [5] -19.6% | [6] -4.1%

C=CC(O)CCCC (configuration not stated)
inactive: [1] 8.35% | [2] -32.6% | [3] 0.6% | [4] 6.25% | [5] -17.1% | [6] 18.1%

CCCC(C)(C)COC(=O)Cc1ccccc1
inactive: [1] 40.3% | [2] 42% | [3] 55.9% | [4] 23.8% | [5] 23.6% | [6] 46.2%

Nc1cccc(N)n1.[Cu+2]
inactive: [1] -20.1% | [2] -12.1% | [3] -13.8% | [4] -13.2% | [5] -15% | [6] -14.2%

O=C(O)c1c[nH]c2ccc([N+](=O)[O-])cc2c1=O
inactive: [1] -21% | [2] -12.8% | [3] -11.9% | [4] 11.7% | [5] -14% | [6] -7.95%
